Measurements reported in PubChem BioAssay (NCATS).
Results filed as inconclusive are left out. The source made the active and inactive calls. Calls come from the whole dose curve; as a rule, active = well fitted curve in the direction sought with a large enough effect; inconclusive = small, poorly fitted or top-dose-only effect, or another doubt; inactive = no such curve, though single readings can be large; an effect the other way counts as inactive or inconclusive.

How the values were obtained:
[1] = target: Arylsulfatase A (Homo sapiens) (UniProt P15289); experiment: qHTS screen for enhancers of Arylsulfatase A (ASA1): LOPAC Validation Assay (AID 720538); details: ASA enzyme activity, LOPAC qHTS enhancer assay; series mostly up to 57.5 µM
Sequence of Arylsulfatase A (Homo sapiens) (P15289 whole entry, looked up): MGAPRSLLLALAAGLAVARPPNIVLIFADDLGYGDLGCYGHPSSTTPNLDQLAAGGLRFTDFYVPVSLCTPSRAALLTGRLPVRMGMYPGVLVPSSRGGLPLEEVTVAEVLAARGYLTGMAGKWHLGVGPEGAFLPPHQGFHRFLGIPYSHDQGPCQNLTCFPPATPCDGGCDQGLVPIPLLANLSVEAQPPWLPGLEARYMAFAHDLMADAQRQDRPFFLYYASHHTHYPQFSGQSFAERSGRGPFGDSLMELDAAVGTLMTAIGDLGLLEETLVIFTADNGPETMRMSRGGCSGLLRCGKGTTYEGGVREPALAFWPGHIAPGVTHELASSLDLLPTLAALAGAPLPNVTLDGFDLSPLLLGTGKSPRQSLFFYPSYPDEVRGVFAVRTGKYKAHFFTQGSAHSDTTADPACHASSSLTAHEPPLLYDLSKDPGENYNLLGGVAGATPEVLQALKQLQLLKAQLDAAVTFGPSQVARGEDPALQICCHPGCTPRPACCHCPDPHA
How it was run: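 MLD patient fibroblasts (SV40, ASA-I179S), 1536-well; adhere 6 hrs; cpd 48h, 37 degree C, 5% CO2; pNCS 0.5mM final in lysis buffer, 14h RT; stop 1N NaOH final; fluor. Ex525/Em598.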

[2] = qHTS for compounds that reverse cellular toxicity of Amyloid beta (A-beta) peptide in yeast: LOPAC Validation Assay (AID 720559); details: yeast expressing A-beta; series mostly up to 46.1 µM
How it was run: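 Medium dispensed, compounds pinned, A-beta yeast suspension added; plates held at 30 C for 48 hr; absorbance measured at 600 nm to gauge growth; values scaled between DMSO and FeCl3/clioquinol (equimolar) controls.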

[3] = qHTS for Activators of Parkin Expression: LOPAC Validation Assay (NLuc Reporter) (AID 720572); details: Parkin promoter NanoLuc reporter cells, luminescence; series mostly up to 46.1 µM
How it was run: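 Neuronal line stably carrying a FLuc/NLuc coincidence reporter under the Parkin promoter, seeded 24 h, then dosed in 7-point series for 24 h at 37 C. NLuc luminescence read after FLuc; normalized to DMSO and positive control (100%).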

[4] = qHTS for Activators of Parkin Expression: LOPAC Validation Assay (FLuc Reporter) (AID 720573); details: Cell line, PRKN promoter firefly luciferase reporter, vehicle wells = 0, positive control = 100%; series mostly up to 46.1 µM
How it was run: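 Cells seeded, 24 h; compounds pinned, 7-pt dose response; 24 h at 37 C/5% CO2; volume reduced; FLuc reagent 10 min RT; luminescence read. Normalization: DMSO = 0, positive control = 100%.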

Measured: Potency

CCCN(CCC)CCc1c[nH]c2ccc(C(N)=O)cc12
inactive: all assays above

CCn1cnc2c(Nc3cccc(Cl)c3)nc(N[C@@H]3CCCC[C@@H]3N)nc21
inactive: all assays above

NCC(CP(=O)(O)O)c1ccc(Cl)cc1 (stereo not given)
inactive: all assays above

CN(N=O)c1cc(O)ccc1O
inactive: [1] | [2] | [4]
